# Bioassay records (PubChem)
# FMDV antiviral: foot and mouth disease virus antiviral activity; FMDV antiviral cell-based qHTS; Potency, µM (highest dose often 57.9 µM), actives largely listed as inhibitors; actives 1.2% (n = 410,000); calls by dose curve; tested in HEK293T cells; note: read-out not given here; nearly all actives have a fitted effect of over 45% in size
# RE007 growth inh: less growth of the S. pombe RE007 Vpr strain. S. pombe RE007 Vpr strain, BacTiter-Glo ATP luminescence, 24 h. Potency, µM (top dose mostly 92.2 µM), most hits filed as inhibitors. actives 0.21% (n = 360,000); active = well fitted falling curve with a large enough effect; inconclusive = small, poorly fitted or top-dose-only effect; inactive = no such curve, though single readings can be large or run the other way; note: nearly all actives have a fitted effect of over 50% in size
#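 Fission yeast RE007 carrying one integrated HIV-1 vpr copy, seeded at OD 0.01 in PMG+AL medium with 23 nL pinned compound. Grown 24 h at 30 degrees; viability read by BacTiter-Glo luminescence after 5 min.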
# FBPA Giardia inh: inhibitors of Giardia lamblia fructose-1,6-bisphosphate aldolase; A8B2U2; AID 2451; actives 0.71% (n = 290,000); purified Giardia FBPA; Potency, µM (doses to about 59.6 µM), hits mostly inhibitors; note: nearly all actives have a fitted effect of over 55% in size
# Target sequence (A8B2U2 whole entry, looked up): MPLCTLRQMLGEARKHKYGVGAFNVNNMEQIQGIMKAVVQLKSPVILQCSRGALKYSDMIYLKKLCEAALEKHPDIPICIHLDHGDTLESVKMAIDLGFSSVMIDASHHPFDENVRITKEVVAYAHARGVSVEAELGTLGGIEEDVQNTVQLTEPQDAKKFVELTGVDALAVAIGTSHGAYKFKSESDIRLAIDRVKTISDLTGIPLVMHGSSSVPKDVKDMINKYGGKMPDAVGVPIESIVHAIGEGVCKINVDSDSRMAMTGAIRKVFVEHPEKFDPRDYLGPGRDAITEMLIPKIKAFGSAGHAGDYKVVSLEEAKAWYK
#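 40 nM FBPA preincubated 10 min at RT with compound (up to 57.5 uM final), then substrate plus GAPDH/TPI/NAD/arsenate coupling and diaphorase/resazurin added. Fluorescence read after 20 min at RT, 525/598 nm.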
# HCMV inh: inhibitors of human cytomegalovirus. HFF cells, HCMV-luciferase reporter, 72 h; stronger effect = lower value. activity change, negative = inhibition, % at 57.5 µM. actives 4.5% (n = 410,000); in the data active = activity change below about -60%; inconclusive = no clear call, values can overlap the other calls; inactive = above about -39%
#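 HFF cells seeded 16 h at 37C, treated with compounds, infected with luciferase-reporter HCMV at MOI 1 PFU/cell; luciferase read at 72 h post infection, normalized to buffer-only and Salinomycin controls.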
# TbPYK inhibitor: inhibitors of Trypanosoma brucei pyruvate kinase; TbPYK enzyme, Kinase-Glo Plus ATP luminescence, 45 min; Potency, µM (top dose mostly 76.8 µM), usual class: inhibitors; actives 0.12% (n = 410,000); note: nearly all actives have a fitted effect of over 50% in size
#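 T. brucei PYK with substrate was exposed to pin-transferred compounds across a concentration series, then started with 130 uM ADP (final). After 45 min at room temperature, Kinase-Glo Plus luminescence was read, normalized and curve-fitted.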
# Sm TGR inh: inhibitors of Schistosoma mansoni thioredoxin glutathione reductase. Q962Y6. purified TGR, DTNB reduction, TNB absorbance 405 nm. Potency, µM (highest dose often 114 µM), hits mostly inhibitors. actives 3% (n = 360,000); note: nearly all actives have a fitted effect of over 60% in size
#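 First, TGR (20 nM dispensed) and NADPH were mixed with compound. Second, a 15 min room-temperature incubation followed. Third, further NADPH and then DTNB were added to start the reaction. Finally, TNB absorbance was monitored kinetically.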
# Numbers stand for hits; 0 = inactive; ? = inconclusive; - = no result given. This is a sample that favours compounds with a hit; in the whole collection about 7.7% have one here. Unless noted, calls come from the whole dose curve; as a rule, active = well fitted curve in the direction sought with a large enough effect; inconclusive = small, poorly fitted or top-dose-only effect, or another doubt; inactive = no such curve, though single readings can be large; an effect the other way counts as inactive or inconclusive.
SMILES,FMDV antiviral,RE007 growth inh,FBPA Giardia inh,HCMV inh,TbPYK inhibitor,Sm TGR inh
CCC(CCC(C)C1CCC2C3CC=C4CC(OC(C)=O)CC[C@@]4(C)C3CC[C@@]12C)C(C)C (stereo partly specified),0,-,0,-,-,-
Cc1ccccc1N1CCN(S(=O)(=O)CC23CCC(CC2NC(=O)C(N)CCS(C)(=O)=O)C3(C)C)CC1 (stereo unspecified),0,-,0,-,-,-
Cc1ccc(SCc2cc(=O)c3c(=O)n(-c4ccccc4)[nH]c3[nH]2)cc1,0,0,0,0,0,0
Cc1ccc(C(=O)N/N=C\c2ccc(-c3ccc([N+](=O)[O-])cc3)o2)cn1,0,0,0,0,0,0
Cc1ccc2onc(CC(=O)N3CCN(c4ccccc4)CC3)c2c1,0,-,-,0,0,0
Cc1ccccc1Cn1nnc2c(=O)[nH]c(C3CCCN(C(=O)c4ccc(C(C)(C)C)cc4)C3)nc21 (stereo unspecified),?,-,-,0,0,0
Cc1ccccc1-c1cc(C(=O)NCc2ccco2)n(CC2CC(c3cccnc3)=NO2)n1 (stereo unspecified),0,0,-,0,0,17.8µM
Cc1ccc(CN2CCN(/N=C/c3ccc(C(=O)O)cc3)CC2)cc1,0,0,0,0,0,0
O=[N+]([O-])c1ccc(/C=N/Nc2ccnc3cc(Cl)ccc23)o1,0,0,-,-66,0,0
CCOc1ccc(-n2c(C)c(C(C)=O)c3cc(O)ccc32)cc1,0,0,0,-61.7,0,0
COc1ccc(N=NC2=C(O)CC(C)(C)CC2=O)cc1,0,0,0,0,0,0
CN(C)CC1CCCCC1OC(=O)c1ccc(Cl)cc1Cl (stereo unspecified),0,0,0,-61,0,0
CC[C@H](C)[C@H](NC(=O)[C@H](CC(C)C)NC(=O)[C@@H](N)CO)C(=O)NCC(=O)N[C@@H](CCCN=C(N)N)C(=O)N[C@@H](CC(C)C)C(=O)O,-,-,0,-,-,-
CCOc1ccc(C2=C(C(=O)CC)Sc3nncn3N2C(=O)CC)cc1,?,-,-,-101,0,0
Cc1ccc(C)c(N2CCN(S(=O)(=O)c3ccc(-c4coc(C)n4)cc3)CC2)c1,0,-,-,0,0,0
CN(C)CCn1c2ccccc2c2nc3ccc([N+](=O)[O-])cc3cc21,0,0,0,-108,0,0
COc1ccc(C2/C(=C(\O)c3cccc(OC)c3)C(=O)C(=O)N2c2ccccn2)cc1 (stereo unspecified),0,0,0,-107,0,0
CC(=O)c1ccc(NC(=S)NC(=O)/C=C/c2ccco2)cc1,0,0,0,0,0,20µM
COc1ccc(-n2c(-c3ccc(Br)cc3)c[n+]3c2CCC3)cc1,?,0,0,-92.3,0,0
